Bioassay records as filed in PubChem BioAssay.
Compounds with a hit are over-represented: about 6.7% of the library has one in this group of screens.
BoNT A protease: blocks Botulinum neurotoxin A light chain protease; multiplex microsphere protease substrate cleavage, flow cytometry; inhibition, % at 10 µM; actives 0.17% (n = 360,000)
Bead autofluor: compound fluorescence in toxin protease inhibitor counterscreen; compound autofluorescence counterscreen, microsphere flow cytometry; hits give high values; actives 3.1% (n = 360,000); AID 624483; fluorescence intensity (no concentration beside the values); in the data active means fluorescence intensity above about 16000; inconclusive means no clear call, values can overlap the other calls
BoNT F protease: BoNT F light chain protease inhibition; actives 0.22% (n = 360,000); Multiplex microsphere protease cleavage assay, flow cytometry; inhibition, % at 10 µM; in the data active means inhibition above about 35%, passing the limit was not always enough; inconclusive means no clear call, values can overlap the other calls
FBA Mtb inh: inhibitors of M. tuberculosis fructose-bisphosphate aldolase. actives 2.3% (n = 360,000). inhibition, % at 1 µM. purified M. tuberculosis FBA, fluorescence read-out. P9WQA3; in the data active means inhibition above about 27%
Target sequence (P9WQA3 whole entry, looked up): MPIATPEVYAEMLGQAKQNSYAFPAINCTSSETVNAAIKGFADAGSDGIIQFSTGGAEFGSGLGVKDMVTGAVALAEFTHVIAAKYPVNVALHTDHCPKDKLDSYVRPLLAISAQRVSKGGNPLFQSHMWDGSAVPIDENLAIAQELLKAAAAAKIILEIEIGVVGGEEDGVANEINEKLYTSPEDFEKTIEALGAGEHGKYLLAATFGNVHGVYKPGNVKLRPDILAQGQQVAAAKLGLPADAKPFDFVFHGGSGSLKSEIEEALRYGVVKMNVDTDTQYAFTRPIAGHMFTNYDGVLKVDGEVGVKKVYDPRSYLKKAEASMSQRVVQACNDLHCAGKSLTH
GDH-TPI inh: GDH-TPI coupled enzyme inhibition counter-screen. GDH-TPI coupled enzyme counterscreen, NADH absorbance. inhibition, % at 4.8 µM. actives 1.2% (n = 360,000). AID 588335; in the data active means inhibition above about 30%
Anthrax LF inh2: anthrax lethal factor protease inhibition | actives 0.12% (n = 360,000) | P15917 | inhibition, % at 10 µM | multiplex microsphere protease cleavage assay, LF
Large screens that a line does not name were inactive. Unless noted, no stated cut-off is given here; in the data, active means inhibition above about 30%; inconclusive means no clear call, values can overlap the other calls; inactive means below that.

Cc1cc(C)n(CCC(=O)N/N=C/c2ccc(O)cc2O)n1	GDH-TPI inh 31.1
CN(C)S(=O)(=O)c1ccc(C(=O)Nc2ccccc2SCCC#N)cc1	none
S=c1[nH]nc(-c2cc3ccccc3o2)n1Cc1ccccc1	FBA Mtb inh 132
CC(C)C(C)N(Cc1cccc(C(=O)O)c1)C(=O)c1ccc2ccccc2n1 (stereo not drawn)	BoNT F protease inconclusive
CS(=O)(=O)N1CCN(C(=O)Cc2cccs2)CC1	BoNT A protease inconclusive, Bead autofluor 16441
CC(C)CCn1cnc2c(NCc3ccccc3)ncnc21	Bead autofluor 24204
C(=N\Nc1nc2ccccc2s1)/c1cccs1	GDH-TPI inh 42
O=C1CC(=O)CC(c2ccccc2Cl)C1	none
COc1cc(CCC(=O)OCC(=O)NCC2CCCCC2)cc(OC)c1OC	none
Cc1cccc2c1-c1sc(C(=O)NCCCN3CCCC(C)C3)cc1CO2 (stereo not drawn)	FBA Mtb inh active
O=C1NC(=O)N(Cc2ccc(F)cc2)C(=O)/C1=C\c1ccc([N+](=O)[O-])s1	none (no result: BoNT A protease, Bead autofluor, BoNT F protease, Anthrax LF inh2)
CCOC(=O)c1ccccc1N/C=C1\CCCC1=O	none
Cc1cc(C)n2nc(-c3ccco3)nc2n1	FBA Mtb inh 124
COc1c(F)c(F)c(C(=O)Nc2ccc(N3CCN(Cc4ccccc4)CC3)cc2)c(F)c1F	Bead autofluor 24627
Cc1ccc(OCC(=O)NNc2c3ccccc3nc3ccccc23)cc1	none
Cc1cc(O)c(C)c(O)c1/C=N/NC(=O)c1cccnc1	GDH-TPI inh 31
CCc1ccc(S(=O)(=O)Nc2ccc(-c3nc4cccnc4s3)cc2)s1	FBA Mtb inh active, GDH-TPI inh 45.2
CCCCN(C(=O)/C=C/c1ccco1)c1c(N)n(Cc2ccccc2)c(=O)[nH]c1=O	none
Cc1coc2cc3oc(=O)c(CCC(=O)N4C[C@H]5C[C@@H](C4)c4cccc(=O)n4C5)c(C)c3cc12	none
Nc1nnc(N2CCCCC2)s1	none
CCOC(=O)C1=C(O)CSC1=Nc1ccc(Cl)cc1	Bead autofluor 16689
Cc1cc(C(=O)Nc2cccnc2)cs1	Bead autofluor 23010
CCOC(=O)Cn1c2ccccc2c2nc3ccccc3nc21	none
Cn1nc(C(=O)NC2CCCCC2)c2ccccc2c1=O	BoNT A protease inconclusive, Bead autofluor 21828
O=c1cc(CO)oc(C(Nc2ccccn2)c2ccccc2F)c1O (stereo not drawn)	none
O=c1ccc2cc(O[C@@H]3O[C@H](CO)[C@@H](O)[C@H](O)[C@H]3O)c(O)cc2o1	FBA Mtb inh active
CC1CC(C)CN(CCCNC(=O)c2cc3c(s2)-c2ccccc2OC3)C1 (stereo not drawn)	FBA Mtb inh active
CCOC(=O)c1cc2nc(-c3ccccc3)cc(C)n2n1	none
O=[N+]([O-])c1cc(/C=N/OCc2c(Cl)cccc2Cl)ccc1N1CCOCC1	Bead autofluor 22744
O=C(Cn1nnc(-c2ccccc2)n1)NCc1ccco1	none
CCc1nnc2n1N=C(c1ccc(OC)cc1)CS2	Bead autofluor 17512
COC(=O)c1ccccc1S(=O)(=O)N1CCC(C(=O)NC2CCCCC2C)CC1 (stereo not drawn)	none (no result: BoNT A protease, Bead autofluor, BoNT F protease, Anthrax LF inh2)
O=[N+]([O-])c1ccc(NN=Cc2ccco2)nc1	GDH-TPI inh 33
Cc1oc(/N=C/c2ccccc2O)c(C#N)c1C	none
COc1ccc(C(=O)Nc2nc3nc(-c4ccccc4)cc(=O)n3[nH]2)cc1	none
Cc1onc(-c2ccccc2)c1C(=O)N1CCC(CO)(Cc2ccccc2)CC1	none
CCCc1ccc(OCc2ccc(C(=O)N3CCN(c4ccccn4)CC3)o2)c(OC)c1	BoNT A protease inconclusive, Bead autofluor 23006
O=S(=O)(Nc1ccc(S(=O)(=O)Nc2nccs2)cc1)c1ccc2c(c1)OCCO2	Bead autofluor 16416
O=Cc1ccc(-c2ccc(C(=O)O)cc2)o1	GDH-TPI inh 42.0
O=c1ccc2c(-c3ccccc3)c3ccc(O)cc3oc-2c1	BoNT F protease 87.8, Anthrax LF inh2 55.8
Cc1ccc(S(=O)(=O)N2CCCOC2CNC(=O)C(=O)NCCc2ccco2)cc1 (stereo not drawn)	none
O=C(CCc1ccccc1)Nc1cc2c(cc1Cl)OCCO2	none
COc1ccc(-c2nnc3ccc(SCC(=O)NCC4CCCO4)nn23)cc1 (stereo not drawn)	Bead autofluor 25334
COC(=O)c1cc(C)sc1NC(=O)c1cccnc1	Bead autofluor 24838
CCCCc1nc2ccccc2c(=O)n1-c1ccccc1O	none
Brc1cc2c(cc1/C=N/Nc1nc(N3CCCC3)nc(N3CCOCC3)n1)OCO2	GDH-TPI inh 32
CC(C)Sc1nc(N)nc(-c2cccs2)c1C#N	none
Cc1oc2c(c(C)cc3oc(=O)c(CC(=O)NCCCN4CCCC4=O)c(C)c32)c1C	none
Cc1nc(=O)c(-c2ccccc2)c(C)n1-c1ccc(C(=O)O)cc1	Bead autofluor 22979
C(=N\Nc1cc(N2CCCCC2)ncn1)/c1ccco1	GDH-TPI inh 42
COc1ccc2c(c1OC)C(=O)OC2Nc1nc2ccccc2s1 (stereo not drawn)	none
CN(C)Cc1cn(CCC(=O)O)c2ccccc12	Bead autofluor 24504
COc1ccc(C(=O)/C=C/Nc2cccc(O)c2)cc1	BoNT A protease inconclusive, Bead autofluor 20620
N#Cc1nc(-c2ccccc2F)oc1N1CCN(C(=O)c2ccco2)CC1	FBA Mtb inh 115
COc1ccc(NC(=O)c2ccccc2O)c(OC)c1	Bead autofluor 18765
Cc1cccc(N2C(=O)NC(=O)/C(=C\c3ccc(N4CCOCC4)cc3)C2=O)c1	BoNT F protease inconclusive, GDH-TPI inh 30.7
COCCCn1c(=NC(=O)c2ccncc2)c(C#N)cc2c(=O)n3cccc(C)c3nc21	FBA Mtb inh active
COc1ccccc1CCn1c(N)c(C#N)c2nc3ccccc3nc21	FBA Mtb inh active
O=c1[nH]c2ccc(NC(=S)NC3CCCCC3)cc2[nH]1	none
Cc1cccc(C(=O)NCc2nnc(SCC(=O)Nc3nncs3)n2C)c1	none
CC1(C)Oc2ccc(C(=O)NC3CCCC3)cc2N(CC(=O)NC2CCCCC2)C1=O	Bead autofluor 17996
COc1ccccc1Cc1noc(C(C)(C)NC(=O)c2ccccc2)n1	Bead autofluor 17677
